Source: PubChem BioAssay
Values without a mark were called inactive.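 The calls were made as follows: active = viability increase at or above a cutoff of the median across tested compounds plus 3 SD (cut at about 8.5% in these data, passing the limit was not always enough); inconclusive = some gains above the cutoff, reason not given; inactive = the rest.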

Assay: viability gain of MRP-1-high H69AR cells under doxorubicin, pilot screen, MRP-1 activator project, CellTiter-Glo, duplicate (AID 807);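 also: compound pretreatment 18-22 h then 72 h combined with doxorubicin; 0% = doxorubicin alone and 100% = vehicle without doxorubicin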
Settings: H69AR viability with doxorubicin, CellTiter-Glo luminescence; at 10 µM; active compounds read high

| SMILES | viability increase [%] |
| --- | --- |
| Cc1ccc(C2/C(=C(/O)c3ccc(Br)cc3)C(=O)C(=O)N2Cc2ccco2)o1 (centres undefined) | -6.07 |
| C=CCN(C(=O)CN1CCOCC1)c1nc(C)c(-c2ccccc2)s1 | -3.35 |
| CCOc1cccc(=O)c2c(C)n(Cc3ccco3)c(C)c12 | -3.8 |
| CCOc1ccc(N(CC(=O)Nc2ccc(C)cc2)S(=O)(=O)c2c(C)noc2C)cc1 | -3.45 |
| CCCc1ccc(Oc2cn[nH]c2-c2ccc(O)cc2O)cc1 | -3.5 |
| CCOC(=O)N1CCN(C(=O)C2CCN(Cc3nc(-c4ccccc4C)oc3C)CC2)CC1 | -1.65 |
| Cc1cccc(NC(=O)CN2CCN(CC(=O)Nc3cccc(C)c3)CC2)c1 | -4.48 |
| COc1ccc(-c2nc(CSCC(=O)N3CCC(C(N)=O)CC3)c(C)o2)cc1OC | -0.52 |
| O=C1CC(c2ccco2)Sc2nc3ccccc3n21 (centres undefined) | -3.98 |
| COc1cc(NC(=O)c2onc(C)c2Cl)c(OC)cc1Cl | -5.82 |
| C/C(=C1/SC(N2CCOCC2)=NC1=O)c1ccc(Br)cc1 | -1.99 |
| COc1ccc(OC)c(C2=Nn3c(nnc3-c3ccncc3)SC2)c1 | -2.51 |
| CCOc1ccc2nc(N3CCCC(C(=O)N4CCN(CC)CC4)C3)sc2c1 (centres undefined) | 0.55 |
| O=C(Nc1nccs1)C12CC3CC(C1)CC(C(=O)Nc1nccs1)(C3)C2 | -2.85 |
| O=C(NC1CCCCC1)N1CCCc2ccccc21 | -4.89 |
| COc1ccc(C(=O)OCCN2C(=O)c3ccccc3C2=O)cc1 | -0.3 |
| OC(COc1ccccc1Cl)CN1CCN(CC(O)COc2ccccc2Cl)CC1 (centres undefined) | -5.92 |
| COCCNC(=O)CN1C(=O)CC(C)(C)S(=O)(=O)c2ccccc21 | 1.42 |
| Cc1ccc(S(=O)(=O)NCC(=O)N2CCC(C)CC2)cc1 | 0.72 |
| CCOc1ccc(C2CC(c3cccc(OC)c3)n3nc(N)nc3N2)cc1 (centres undefined) | 0.88 |

| SMILES | viability increase [%] |
| --- | --- |
| Cc1ccc(C2CC(c3cccc(Br)c3)n3nc(N)nc3N2)cc1 (centres undefined) | -1.6 |
| Cc1cc(Nc2cccc(F)c2)n2nc(C)nc2n1 | -2.42 |
| CCSc1nnc(NC(=O)CSc2nc3c(c(=O)n2-c2ccccc2)SCC3)s1 | -1.11 |
| O=c1oc2ccccc2n1Cc1ccccc1Cl | -0.37 |
| Cc1ccc(-c2nc(NC(=O)CSc3nnc(C)s3)ns2)cc1 | -0.8 |
| CC1(C)CC2CC(C)(CN2C(=O)c2cc(-c3ccccc3O)on2)C1 (centres undefined) | -5.87 |
| CC1CC(C)CN(S(=O)(=O)c2ccc(NC(=O)C3COc4ccccc4O3)cc2)C1 (centres undefined) | -7.35 |
| O=C(Nc1scc(-c2cccs2)c1C(=O)O)c1cccs1 | 3.64 |
| Cc1nc2ccccn2c1C(=O)NC1CCCCC1 | -1.3 |
| O=c1[nH]c2ccc(Cl)cc2c(-c2ccccc2)c1N1CCOCC1 | -3.04 |
| CCOC(=O)CN1c2ccccc2NC(=O)CC1C (centres undefined) | -4.06 |
| CCCCCn1c(=N)n(CC(O)COc2ccccc2OC)c2ccccc21 (centres undefined) | -7.9 |
| COc1ccc(N2C(=O)c3ccccc3NC23CCCCC3)cc1 | -1.34 |
| Cc1cccc(N2CCN(C(=O)C3CCN(S(=O)(=O)c4cccc5cccnc45)CC3)CC2C)c1 (centres undefined) | -1.38 |
| CC(=O)Nn1cc2c(=O)n(C)c(=O)n(C)c2c1 | 0.99 |
| CC1=C(C(=O)OCCOc2ccccc2)C(c2ccc(C)o2)C2=C(CC(C)(C)CC2=O)N1 (centres undefined) | -0.88 |
| N/C(CC(=O)Nc1cccc(C(F)(F)F)c1)=N/O | -1.91 |
| COc1ccccc1CNC(=O)CCn1c(=O)oc2ccccc21 | -3.05 |
| Cc1ccc(C(=O)N(Cc2nc(-c3ccc(C)cc3)no2)C(C)C)cc1 | 0.77 |
